Assay outcomes deposited in PubChem by National Center for Advancing Translational Sciences (NCATS).
VDR inhibitor = blocks the human vitamin D receptor. P11473. VDR-SRC2-3 peptide fluorescence polarization, 2 h. Potency, µM, without a hit: max response, negative = inhibition, actives largely listed as inhibitors. 400,000 tested, 0.93% active. AID 504847; also: potency is read from the fitted curve at half-maximal effect; % is scaled to controls: 0 for no effect and ±100 for the full control effect
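Signal is fluorescence polarization, reporting how far test compounds block the interaction of VDR with the SRC2-3 coregulator peptide after a 2 h room-temperature incubation.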
CBFb RUNX1 block = blocks binding between human CBF-beta and RUNX1; Potency, µM (doses to about 59.8 µM), for inactives: at the top dose activity, negative = inhibition, actives largely listed as inhibitors; 230,000 tested, under 10 active; Q01196+Q13951; AID 1477; AlphaScreen CBFb-His/RUNX1-biotin binding, biochemical; also: % of control where 0% means no effect
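Proteins preincubated together for 20 min at RT before compound addition; 15 min later, nickel and streptavidin beads were added and left 90 min prior to AlphaScreen measurement.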
KCNH2 3.1 block = inhibitors of human KCNH2 3.1 potassium channel isoform; U2OS KCNH2 3.1, thallium flux FluxOr; active compounds read low; activity change, % (tested at about 1.8 µM); 340,000 tested, 0.95% active; AID 720553;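 active = maximum activity change below -70%; inconclusive = maximum activity change from -70% to -50%; inactive = maximum activity change above -50%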;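 also: thallium influx rate constant from kinetic fluorescence after stimulation buffer; % is scaled to controls: 0 for no effect and ±100 for the full control effect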
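Steps: virus added to U2OS suspension (4 h, RT, dark); medium with 10% FBS added, cells plated, 37 C overnight; FluxOr/Red40 loading buffer 45 min RT; stimulation buffer, 2 min kinetic read; rate constant normalized.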
MBNL1-CUG inh = blocks human MBNL1 binding to CUG repeat RNA; Q9NR56; TR-FRET MBNL1-His/biotin-(CUG)12 binding, 665/545 ratio; Potency, µM (titrated, usually from 57.5 µM), without a hit: at the top dose activity change, negative = inhibition, actives largely listed as inhibitors; 280,000 tested, 0.036% active; AID 2675; active = well fitted inhibition curve with a large enough effect in the signal ratio, with a control signal flat, not every such curve was filed as active; inconclusive = small, poorly fitted or top-dose-only effect, or effect the other way, or a change in a side signal; inactive = no such curve, though single readings can be large or run the other way; the % refers to the signal ratio; also: potency is read from the fitted curve at half-maximal effect; % is scaled to controls: 0 for no effect and ±100 for the full control effect
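Ratiometric TR-FRET (665 over 545 nm, excitation 340 nm) tracks disruption of MBNL1-His/biotin-(CUG)12 complex after 60 min at room temperature, with compounds at 92 nM to 58 uM final.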
hERG WT inh = KCNH2 (human, wildtype) channel inhibition; Q12809; U2OS, BacMam KCNH2, thallium flux FluxOr; active compounds read low; activity change, % at 1.84 µM; 340,000 tested, 0.37% active; AID 720551;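 active = maximum activity change below -70%; inconclusive = maximum activity change between -70% and -50%; inactive = maximum activity change above -50%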; also: % is scaled to controls: 0 for no effect and ±100 for the full control effect
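U2OS cells transduced with wild-type KCNH2 virus are loaded with FluxOr dye for 45 min, and thallium flux is measured in kinetic reads before and after stimulation buffer. Rate constants are normalized to DMSO controls.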
PLK1 PBD block = blocks phosphopeptide binding to human PLK1 polo-box domain | P53350 | Plk1 PBD binding of FITC phosphopeptide, fluorescence polarization | Potency, µM, for the others: max response, negative = inhibition, hits mostly inhibitors | 360,000 tested, 2.8% active | AID 720504; also: potency is read from the fitted curve at half-maximal effect; series mostly up to about 57 µM; % is scaled to controls: 0 for no effect and ±100 for the full control effect; nearly all actives have a fitted effect of over 65% in size
* hit, by the source's call; ? = inconclusive; . = no result shown; [ ] = another dose, or the depositor's remark. This is a sample that favours compounds with a hit; in the whole collection about 3.8% have one here. Unless noted, calls follow the shape of the dose curve; as a rule, active = well fitted curve in the direction sought with a large enough effect; inconclusive = small, poorly fitted or top-dose-only effect, or another doubt; inactive = no such curve, though single readings can be large; an effect the other way counts as inactive or inconclusive.

SMILES	VDR inhibitor	CBFb RUNX1 block	KCNH2 3.1 block	MBNL1-CUG inh	hERG WT inh	PLK1 PBD block
CCN(c1cccc(C)c1)S(=O)(=O)c1cc(Br)cc2c1N(C(C)=O)C(C)C2 (stereo unspecified)	-20.5%	.	.	.	.	.
CCOC(=O)c1c(C)oc2c1c(C(c1ccncc1)N1CCOCC1)c(O)c1ccccc12 (stereo unspecified)	?	-23.6%	-11.4	?	-11.7	10.6µM*
COc1ccc(C)cc1N(C(=O)COc1ccccc1)c1nc2ccccc2s1	-2.7%	0.3%	-74.0*	-0.8%	?	-5.1%
CCCn1c(C)cc(/C=C(\C#N)C(=O)O)c1C	-1.8%	-4.3%	-5.6	33.1%	-1.4	-12.7%
COC(=O)CN1C(=O)CSc2ccc(S(=O)(=O)Nc3cccc(C)c3)cc21	19.1%	.	.	.	.	.
NC(=O)NCc1ccc(Cl)cc1	19.7%	-1.8%	-80.2*	-5.5%	-20.7	-14.7%
COc1ccc(-c2ccnc(SCC(=O)c3ccc(Cl)cc3)n2)cc1	-3.6%	-5.4%	-10.1	?	4.3	-4.7%
Cc1ccc2cc(CN(c3ccccc3C)S(=O)(=O)c3ccccc3)c(=O)[nH]c2c1	?	.	-1.8	1.9%	5.4	?
CCOc1cc(-c2sc(Nc3ccccc3)n[n+]2-c2ccc(F)cc2)ccc1OC	1.1%	.	-12.8	22.6%	1.0	23.8µM*
CCCNC(=O)C1CC(=O)N(c2ccc(OCc3ccc(Cl)cc3)cc2)C1 (stereo unspecified)	-6.3%	.	-12.4	-1.3%	-18.8	-19.3%
CC(C)[C@H](NC(=O)c1ccccc1)C(=O)OCC(=O)c1ccc2c(c1)NC(=O)CO2	-12.1%	5.2%	-11.1	-2.2%	-5.0	10.6µM*
O=C(N/N=C\c1ccc(Cl)cc1)C1=NOC2COC3(CCN(c4ccc([N+](=O)[O-])cc4)CC3)OCC12 (stereo unspecified)	-7.6%	11.5%	-103.5*	6.6%	-37.8	?
CCc1ccc(OCC(=O)OCC(=O)c2ccc3c(c2)NC(=O)CO3)cc1	13.3%	0.9%	-11.7	62.8%	10.0	3.7%
c1ccc2c(c1)OCCOCCOc1ccccc1OCCOCCO2	-0.5%	-9.1%	-78.6*	-2.5%[11.5 µM]	23.4	-16.9%
CCCCOc1ccc(C(=O)CCN2CCOCC2)cc1	31.6µM*	3.9%	-5.5	-0.2%	-3.2	23.8µM*
CCN(CC)CCSC(=O)C(c1ccccc1)c1ccccc1	25.1µM*	-0.6%	.	.	.	.
c1ccc(-c2nc(-c3ccccc3)c(Nc3ccc4ccccc4c3)o2)cc1	-0.7%	2.5%	.	.	.	.
CCOCCCN(C)C1CCN(C(=O)c2oc3ccccc3c2NC(=O)c2ccc([N+](=O)[O-])cc2)CC1	-7.5%	.	-81.9*	17.7%	-121.8*	-6.6%
COc1cccc(C(C[N+](=O)[O-])c2c(C)[nH]n(-c3ccccc3)c2=O)c1 (stereo unspecified)	?	.	-3.9	?	-0.6	29.9µM*
CC(=O)N1CCN(C(c2ccccc2)c2ccccc2)CC1	-6.9%	.	.	-2.2%	.	-6.7%
Cc1ccccc1OCC(=O)N/N=C1\SCC(=O)N1Cc1ccccc1	-7.4%	-2.4%	26.5	-17.0%	0.8	26.7µM*
O=[N+]([O-])c1cccc(/C=N/NC2=NS(=O)(=O)c3ccccc32)c1	-2.9%	-2.1%	6.6	?	2.7	26.7µM*
CC(=O)Nc1ccccc1-c1nc2ccccc2n(CC(=O)c2ccc(Br)cc2)c1=O	8.7%	.	.	.	.	.
CCN(CC)C(=O)CSc1nc(C)cc(-c2cccs2)c1C#N	1.8%	5.8%	3.2	47.0%	-8.6	21.2µM*
N#Cc1cc([N+](=O)[O-])ccc1Oc1cccc(/C=N/NC(=O)c2cccc(Cl)c2)c1	-10.4%	-12.9%	?	?	-77.0*	-2.8%
SMILES	VDR inhibitor	CBFb RUNX1 block	KCNH2 3.1 block	MBNL1-CUG inh	hERG WT inh	PLK1 PBD block
CCOc1ccc(NC(=O)CN2C(=O)CC(C)Sc3ccccc32)cc1 (stereo unspecified)	2.1%	.	.	.	.	.
N/C(Cc1ccc([N+](=O)[O-])cc1)=N\OC(=O)C(c1ccccc1)c1ccccc1	-4.4%	-4.9%	-81.6*	9.5%	2.6	0.3%
O=[N+]([O-])c1ccc(O)c(/C=N/n2cnc3ccccc32)c1	-3.1%	3.8%	7.0	?	-1.8	-5.9%
O=C(O)c1cccc(N2C(=O)c3cccc4cccc(c34)C2=O)c1	-11.9%	.	-5.1	?	8.3	-12.5%
COc1ccc(NC(=O)N2CCc3nc(-c4ccc(OC)cc4C)c4c(c3C2)CO[C@@H](c2ccccc2)C4)cc1	.	8.8%[13.1 µM]	.	.	.	.
Cc1noc(C)c1-c1ccc2ncnc(NC3CCCc4ccccc43)c2c1 (stereo unspecified)	.	2.5%	.	.	.	.
COC(=O)c1ccc(NC(=S)NNC(=O)c2ccccc2)cc1	3.3%	12.8%	4.9	-11.3%	15.9	?
Cc1ccnc(NC(c2ccccc2)c2ccc3cccnc3c2O)c1 (stereo unspecified)	?	.	-19.1	.	2.2	?
Clc1ccc(NC2(c3nnnn3C3CCCCC3)CCCCC2)cc1	?	5.7%	-36.7	-4.1%	-5.8	26.7µM*
CC(=O)Nc1ccc(NC(=O)c2c([N+](=O)[O-])c(C(C)(C)C)nn2C)cc1	-10.9%	-2.0%	-18.4	-7.7%	-3.9	-7.4%
Cc1oc(-c2ccc(Cl)cc2)nc1CN1CCC(C(=O)N2CCN(Cc3ccccc3)CC2)CC1	7.6%	-2.0%	-36.5	13.5%	-2.1	-0.6%
CCCC(=O)NNc1cc(=O)c2c(=O)n(C)c(=O)n(C)c2[nH]1	-4.7%	2.8%	-5.9	-3.5%	5.5	-2.2%
Cc1nn(-c2ccccc2)c(OC(=O)C(C)C)c1Sc1ccccc1	70.8µM*	.	.	.	.	.
CCn1nnnc1SCC(=O)N1CCCc2ccccc21	-19.4%	-5.6%	-1.7	-1.6%	0.0	26.7µM*
Cn1cc(Br)c(C(=O)n2cc(Br)cn2)n1	?	-1.1%	9.4	-7.5%	8.9	16.8µM*
CCN(CC)CCC(=O)N1c2ccccc2Sc2ccc(C(F)(F)F)cc21	28.2µM*	.	.	.	.	.
C=C[C@@]1(C)CC(=O)[C@]2(O)[C@@]3(C)[C@H](O)CCC(C)(C)[C@@H]3[C@H](O)[C@H](OC(C)=O)[C@@]2(C)O1	10.3%	6.6%	.	.	.	.
Cc1occc(=O)c1OCc1c(F)cccc1Cl	-13.2%	-7.3%	2.0	3.3%	-3.7	21.2µM*
CC(=O)N(c1ccc2oc(=O)sc2c1)S(=O)(=O)c1ccc(C(=O)O)cc1	79.4µM*	.	12.7	2.3%	-4.0	?
O=S(=O)(c1ccccc1Cl)N1CCN(c2nc(-c3ccccc3)nc3ccccc23)CC1	-16.5%	.	.	.	.	.
CCC(=O)Nc1ccc(NC(=O)CSc2nnc(-c3ccc(O)cc3)n2CC2CCCO2)cc1 (stereo unspecified)	-14.0%	0.4%	-16.9	7.6%	-20.9	-9.5%
